Reference: PubChem BioAssay (EPA / NIEHS)
Active and inactive are the calls of the source. How the source made its calls: active means hit-call score of the fitted dose curve at least 0.9, where 1 is the maximum; inactive means score below 0.9.

Assays:
[1] = ATG_E_Box_CIS: Attagene CIS-FACTORIAL HepG2 Assay for human Enhancer Box (E-box) (AID 2282936); details: HepG2 E-box cis-reporter transcription, actives raise or lower the signal
Summary of the method: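 Multiplexed CIS reporter system in transiently transfected HepG2 cells measures native transcription factor activity. Reporter RNA after 24 h exposure is profiled by RT-PCR-capillary electrophoresis.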

[2] = ATG_M_61_CIS: Attagene CIS-FACTORIAL HepG2 Assay for M61 Transcription Factor (Internal Marker) (AID 2282937); details: HepG2 Attagene CIS-FACTORIAL M61 internal marker reporter; actives raise or lower the signal
Summary of the method: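 Human liver HepG2, transient MRTU transfection (cis promoter elements), 24 h compound. Total RNA → oligo(dT) RT → PCR → FAM label → HpaI → CE. Internal background marker; bidirectional fitting, DMSO = baseline.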

[3] = ATG_EGR_CIS: Attagene CIS-FACTORIAL HepG2 Assay for human Early Growth Response 1 (EGR1) (AID 2282938); details: HepG2 Attagene CIS-FACTORIAL EGR reporter mRNA; actives raise or lower the signal
Summary of the method: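 Transient transfection of human HepG2 with multiple cis-regulated reporter units, chemical exposure 24 h, total RNA isolated. Reverse transcription, PCR, fluorescent labelling and capillary electrophoresis quantify reporter transcripts; activity fitted bidirectionally against DMSO.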

[4] = ATG_M_19_CIS: Attagene CIS-FACTORIAL HepG2 Assay for M19 Transcription Factor (Internal Marker) (AID 2282939); details: HepG2 Attagene CIS-FACTORIAL M19 internal marker reporter; actives raise or lower the signal
Summary of the method: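 Background-control endpoint from a multiplexed HepG2 reporter panel. Cells carrying cis-regulated reporter constructs are treated 24 h, then reporter transcripts are amplified, fluorescently labelled and sized by capillary electrophoresis. DMSO defines baseline.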

[5] = ATG_ERE_CIS: Attagene CIS-FACTORIAL HepG2 Assay for Estrogen Response Element (ERE) (AID 2282940); details: HepG2 ERE cis-reporter, Attagene RNA transcript; actives raise or lower the signal
Summary of the method: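 Cells used were human hepatoma HepG2, transfected with multiple reporter transcription units under cis-regulatory promoters. Reporter mRNA, read 24 h post-dosing via fluorescent RT-PCR products on capillary electrophoresis, was fitted bidirectionally relative to DMSO.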

[6] = ATG_Ets_CIS: Attagene CIS-FACTORIAL HepG2 Assay for human Erythroblast Transformation Specific (ETS) (AID 2282941); details: HepG2 ETS cis-reporter transcription, actives raise or lower the signal
Summary of the method: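 After transient cis-reporter transfection, HepG2 cells receive test chemical for 24 h. Reporter mRNA levels, measured by RT-PCR and capillary electrophoresis fluorescence, are analysed bidirectionally relative to the DMSO baseline.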

[7] = target: Hepatocyte nuclear factor 3-beta (Homo sapiens) (UniProt Q9Y261); experiment: ATG_FoxA2_CIS: Attagene CIS-FACTORIAL HepG2 Assay for human Forkhead box A2 (FOXA2) (AID 2282942); details: HepG2 cis-reporter transcription factor activity, 24 h; actives raise or lower the signal
Chain of Hepatocyte nuclear factor 3-beta (Homo sapiens) (Q9Y261 whole entry, looked up): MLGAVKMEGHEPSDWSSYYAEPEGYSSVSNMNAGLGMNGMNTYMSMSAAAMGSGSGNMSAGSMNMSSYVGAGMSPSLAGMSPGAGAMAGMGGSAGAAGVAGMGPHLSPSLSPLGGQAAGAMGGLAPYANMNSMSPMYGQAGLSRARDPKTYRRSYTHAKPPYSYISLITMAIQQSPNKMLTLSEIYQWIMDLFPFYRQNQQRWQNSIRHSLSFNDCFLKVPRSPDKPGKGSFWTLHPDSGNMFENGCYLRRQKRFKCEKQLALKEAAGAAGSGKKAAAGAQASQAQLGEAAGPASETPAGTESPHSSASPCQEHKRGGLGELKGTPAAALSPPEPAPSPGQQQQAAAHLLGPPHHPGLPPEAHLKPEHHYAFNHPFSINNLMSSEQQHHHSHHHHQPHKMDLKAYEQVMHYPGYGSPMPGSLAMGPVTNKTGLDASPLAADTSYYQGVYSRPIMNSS
Summary of the method: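 Transient MRTU transfection of HepG2 liver cells; 24 h treatment; total RNA → oligo(dT) RT → PCR → FAM primer extension → HpaI cut → CE. Bidirectional fit vs DMSO.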

[8] = ATG_FoxO_CIS: Attagene CIS-FACTORIAL HepG2 Assay for human Forkhead box O (FoxO) (AID 2282943); details: HepG2 Attagene cis-reporter, FoxO element, mRNA; actives raise or lower the signal
Summary of the method: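 HepG2 cells transiently transfected with cis-promoter-driven multiple reporter transcription units; 24 h after chemical dosing, reporter mRNA quantified by RT-PCR, fluorescent primer extension, HpaI digestion and capillary electrophoresis. Bidirectional fitting versus DMSO baseline.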

[9] = ATG_GATA_CIS: Attagene CIS-FACTORIAL HepG2 Assay for human GATA Binding Protein (AID 2282944); details: HepG2 GATA cis-element reporter, Attagene multiplex mRNA; actives raise or lower the signal
Summary of the method: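 Endogenous transcription factor activity was captured through cis-promoter-driven reporters in transfected HepG2 cells. After 24 h exposure, reporter transcripts were quantified by RT-PCR with fluorescent capillary electrophoresis, and responses fitted both directions against DMSO.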

[10] = ATG_GLI_CIS: Attagene CIS-FACTORIAL HepG2 Assay for human Zinc Finger Protein GLI1 (AID 2282945); details: HepG2, Attagene cis-factorial reporter mRNA, GLI element; actives raise or lower the signal
Summary of the method: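 HepG2 cells transiently transfected with cis-promoter multiplexed reporter units report endogenous transcription factor activity. After 24 h chemical exposure, reporter mRNA was quantified by RT-PCR, 6-FAM labelling, HpaI digestion and capillary electrophoresis, with bidirectional fitting against DMSO.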

Measured: AC50

C=CC(=O)OCC(CC)(COC(=O)C=C)COC(=O)C=C
active: [1] 22 µM | [3] 26.6 µM
inactive: all other assays above

CCN(CC)c1ccccc1
inactive: all assays above

O=C(O)C(Cl)Cl
inactive: all assays above

CCOP(=S)(Oc1ccc([N+](=O)[O-])cc1)c1ccccc1 (configuration not stated)
active: [5] 3.35 µM
inactive: all other assays above

CCCCN(CCCC)SN(C)C(=O)Oc1cccc2c1OC(C)(C)C2
active: [5] 14.7 µM
inactive: all other assays above

OCC1CO1 (configuration not stated)
inactive: all assays above

Nc1cc2c3c(c1)C(c1ccccc1)=N[C@@H](NC(=O)c1cccnc1)C(=O)N3CC2
inactive: all assays above

N#Cc1ccc(O)cc1
inactive: all assays above

O=[N+]([O-])c1ccc(Cl)c(Cl)c1
inactive: all assays above

O=[N+]([O-])c1ccccc1
active: [5] 52.7 µM
inactive: all other assays above

COP(N)(=S)OC
inactive: all assays above

N#Cc1cc([N+](=O)[O-])ccc1N
inactive: all assays above

COP(=O)(CCC(=O)NCO)OC
inactive: all assays above

O=C(O)C=CC(F)(C(F)(F)F)C(F)(F)F
inactive: all assays above

O=S(=O)(F)C(F)(F)C(F)(F)C(F)(F)C(F)(F)C(F)(F)C(F)(F)C(F)(F)C(F)(F)F
inactive: all assays above

CCCCCCCc1ccc(O)cc1
active: [5] 3.89 µM [middle of 4 runs]
inactive: all other assays above

CO/N=C(/C(=O)OC)c1ccccc1COc1ccccc1C
active: [1] 100 µM | [3] 43 µM | [5] 42.9 µM
inactive: all other assays above

CC(=O)CCc1ccc2c(c1)OCO2
inactive: all assays above

Cc1ccc(N)cc1N
inactive: all assays above

ClC1=C(Cl)C2(Cl)C3C(Cl)C(Cl)CC3C1(Cl)C2(Cl)Cl (configuration not stated)
active: [1] 52.3 µM | [3] 25.2 µM | [5] 11.2 µM
inactive: all other assays above

CCC1(c2ccccc2)C(=O)N=C(O)NC1=O (configuration not stated)
inactive: all assays above

O=C(O)CF
inactive: all assays above

CCOP(=S)(OCC)SCSc1ccc(Cl)cc1
active: [5] 4.21 µM
inactive: all other assays above

N#C/C=C/c1ccccc1
inactive: all assays above

CCN(CC)C1CCCCC1
inactive: all assays above

CC(C)(C)OOC(C)(C)C
inactive: all assays above

O=S1(=O)OCC2C(CO1)C1(Cl)C(Cl)=C(Cl)C2(Cl)C1(Cl)Cl (configuration not stated)
active: [1] 26.5 µM | [3] 179 µM | [5] 1.84 µM | [10] 186 µM
inactive: all other assays above

CC(C)CBr
inactive: all assays above

O=c1ssc(Cl)c1Cl
active: [3] 60.3 µM | [6] 52.1 µM | [10] 59.1 µM
inactive: all other assays above

CCCCOCC1CO1 (configuration not stated)
not listed: [7]
inactive: all other assays above

Nc1ccc([N+](=O)[O-])cc1Cl
not listed: [7]
inactive: all other assays above

CC(C)(C)c1ccccc1OP(=O)(Oc1ccccc1)Oc1ccccc1
active: [5] 12.4 µM
not listed: [7]
inactive: all other assays above

O=P(Oc1ccccc1)(Oc1ccccc1)Oc1ccccc1
active: [3] 33.4 µM | [5] 9.81 µM | [10] 53.3 µM
not listed: [7]
inactive: all other assays above

CCCCOCCOP(=O)(OCCOCCCC)OCCOCCCC
not listed: [7]
inactive: all other assays above

CCOC(=O)c1ccccc1N
not listed: [7]
inactive: all other assays above

Nc1ccc2ccccc2c1
not listed: [7]
inactive: all other assays above

CCCCc1ccccc1
not listed: [7]
inactive: all other assays above

CC(C)(C)c1ccc(O)cc1
active: [5] 3.14 µM
not listed: [7]
inactive: all other assays above

CCOc1ccc(C(C)(C)COCc2cccc(Oc3ccccc3)c2)cc1
not listed: [7]
inactive: all other assays above

COP(=O)(O)OC
not listed: [7]
inactive: all other assays above

ClC(Cl)=C(c1ccc(Cl)cc1)c1ccccc1Cl
active: [1] 63.6 µM | [5] 4.18 µM | [6] 174 µM | [8] 160 µM
not listed: [7]
inactive: all other assays above

Cc1ccc(O)cc1C
active: [5] 160 µM
not listed: [7]
inactive: all other assays above

O=NN1CCCC1
not listed: [7]
inactive: all other assays above

COC(N)=O
not listed: [7]
inactive: all other assays above

c1ccc2c(c1)sc1ccccc12
active: [5] 125 µM
not listed: [7]
inactive: all other assays above

O=C(CBr)OCc1ccccc1
active: [5] 100 µM
not listed: [7]
inactive: all other assays above

CC1=C(C(=O)Nc2ccccc2)S(=O)(=O)CCO1
active: [1] 21.8 µM | [3] 10.7 µM
not listed: [7]
inactive: all other assays above

ClC(Cl)c1ccccc1
not listed: [7]
inactive: all other assays above

CCOS(=O)(=O)OCC
not listed: [7]
inactive: all other assays above

O=C(O)C(F)(F)C(F)(F)C(=O)O
not listed: [7]
inactive: all other assays above

CSC(C)(C)C=NO
not listed: [7]
inactive: all other assays above

C/C(=N\NC(=O)Nc1cc(F)cc(F)c1)c1ncccc1C(=O)O
not listed: [7]
inactive: all other assays above
